Experimental data as given in PubChem BioAssay.
Active and inactive are the calls of the source.

Legend:
[1] = binders of probe aFSTL3 on microarray, primary screen, stem cell growth factor project, biochemical, small-molecule microarray, fluorescence 635/667 (AID 1064); conditions: higher = more signal;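 note: measures binding of the biotinylated anti-FSTL3 antibody to printed compounds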
[2] = binders from COS7 lysate, DM2A8 probe, primary screen, torsin A project, cell lysate, small-molecule microarray, fluorescence 635/667 (AID 1065); conditions: higher = more signal, COS7 lysate expressing mutant human TOR1A
[3] = binders of probe aFGF2 on microarray, primary screen, stem cell growth factor project, biochemical, small-molecule microarray, fluorescence 635/667 (AID 1067); conditions: higher = more signal;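 note: measures binding of biotinylated aFGF2 protein to printed compounds on slides; z-score merges feature fluorescence and signal-to-noise across triplicate slides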
[4] = binders of probe aFGF10 on microarray, primary screen, stem cell growth factor project, biochemical, small-molecule microarray, fluorescence 635/667 (AID 1071); conditions: higher = more signal;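 note: score merges 667 nm spot intensity and signal to noise from triplicate slides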
[5] = target: Neurogenic locus notch homolog protein 2 (Homo sapiens) (UniProt Q04721); assay: Notch2 binders on small-molecule microarrays, primary screen, biochemical, small-molecule microarray, 635 nm fluorescence, stem cell growth factors (AID 1073); conditions: Notch2 binding, higher = more signal
[6] = target: Pro-neuregulin-1, membrane-bound isoform (Homo sapiens) (UniProt Q02297); assay: NRG1 binders on small-molecule microarrays, primary screen, psychiatric disease protein project, biochemical, small-molecule microarray, fluorescence 635/667 (AID 1075); conditions: NRG1 binding, 635 nm fluorescence, higher = more signal;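 note: score combines 667 nm spot fluorescence with signal to noise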
[7] = test system: Neuregulin-1 EGF-like domain; assay: binders of neuregulin-1 EGF-like domain, primary screen, biochemical, small-molecule microarray, 635 nm fluorescence (AID 1081); conditions: small-molecule microarray binding, higher = more signal;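 note: binding of the protein to compounds printed on small-molecule microarray slides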
[8] = FRG1 promoter luciferase signal modulators, primary screen, FRG1 inhibition for FSHD, cell-based, C2C12 myotubes, firefly/Renilla luciferase, luminescence (AID 1084); conditions: higher = more signal, called active from +8 up or from −8 down
[9] = binders of probe aFST on microarray, primary screen, stem cell growth factor project, biochemical, small-molecule microarray, fluorescence 635/667 (AID 1086); conditions: higher = more signal;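 note: score merges 667 nm fluorescence with signal-to-noise of each printed compound spot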
[10] = binders of probe aHhip on microarray, primary screen, stem cell growth factor project, biochemical, small-molecule microarray, fluorescence 635/667 (AID 1087); conditions: higher = more signal;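 note: score merges spot fluorescence at 667nm with spot signal to noise ratio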
[11] = test system: PRMT1 (protein arginine N-methyltransferase 1); assay: PRMT1 binders on small-molecule microarrays, primary screen, biochemical, small-molecule microarray, 635 nm fluorescence (AID 1088); conditions: small-molecule microarray binding, higher = more signal;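 note: binding of Prmt1 protein to compounds spotted on small-molecule microarray slides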
[12] = yeast growth modulation, basal conditions, primary screen, YJM789 clinical isolate, OD600, 24 h (AID 1089);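 note: growth of clinical yeast isolate S. cerevisiae YJM 789 seeded 1000 cells per well; test concentration not given here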; conditions: S. cerevisiae YJM789 growth, higher = more signal, called active from +8 up or from −8 down
[13] = fission yeast growth modulation, primary screen, strain 972, OD600, 24 h, no modulator (AID 1090);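 note: basal condition with compound alone and no growth modifier present; test concentration not given here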; conditions: S. pombe 972 growth, higher = more signal, called active from +8 up or from −8 down
[14] = S. cerevisiae growth modulation with rapamycin, primary screen, strain BY4716, OD600, 96 h (AID 1091); conditions: higher = more signal, called active from +8 up or from −8 down; note: test concentration not given here
[15] = target: Torsin-1A-interacting protein 2 (Homo sapiens) (UniProt Q8NFQ8); assay: LULL1 binders on small-molecule microarray, primary screen, cell lysate, human LULL1 lysate, 635/667 nm fluorescence (AID 1092); conditions: hLULL1 lysate binding, 635 nm fluorescence, higher = more signal;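 note: probe is lysate of COS7 cells overexpressing human LULL1; score merges per-feature 667 nm fluorescence with signal-to-noise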
[16] = E. coli growth modulation, two-sided OD650, primary screen, E. coli filamentation project, strain DRC41, 24 h (AID 1093); conditions: OD650, 24 h, higher = more signal, called active from +8 up or from −8 down;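 note: MC1000 strain lacking acrAB efflux and sulA so SOS filamentation is blocked; test concentration not given here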
[17] = small-molecule microarray binders of probe aLefty2, primary screen, biochemical, biotinylated probe, 635/667 nm fluorescence (AID 1094); conditions: higher = more signal;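 note: score merges spot fluorescence near 667 nm with spot signal-to-noise ratio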
[18] = test system: Noggin (protein binding on small-molecule microarray); assay: Noggin binders on small-molecule microarray, primary screen, biochemical, 635/667 nm fluorescence (AID 1095); conditions: 635 nm fluorescence, higher = more signal;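 note: score merges 667 nm feature fluorescence with signal to noise over triplicate slides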
[19] = target: Neurogenic locus notch homolog protein 3 (Homo sapiens) (UniProt Q9UM47); assay: NOTCH3 binders on small-molecule microarray, primary screen, biochemical, 635/667 nm fluorescence (AID 1096); conditions: NOTCH3 binding, 635 nm fluorescence, higher = more signal
[20] = small-molecule microarray binders of probe aEGFR, primary screen, biochemical, biotinylated probe, 635/667 nm fluorescence (AID 1097); conditions: higher = more signal;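 note: probe is a biotinylated anti-EGFR antibody binding compounds printed on slides; score combines fluorescence near 667 nm and signal to noise of each spot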

Sequence of Neurogenic locus notch homolog protein 3 (Homo sapiens) (Q9UM47 whole entry, looked up): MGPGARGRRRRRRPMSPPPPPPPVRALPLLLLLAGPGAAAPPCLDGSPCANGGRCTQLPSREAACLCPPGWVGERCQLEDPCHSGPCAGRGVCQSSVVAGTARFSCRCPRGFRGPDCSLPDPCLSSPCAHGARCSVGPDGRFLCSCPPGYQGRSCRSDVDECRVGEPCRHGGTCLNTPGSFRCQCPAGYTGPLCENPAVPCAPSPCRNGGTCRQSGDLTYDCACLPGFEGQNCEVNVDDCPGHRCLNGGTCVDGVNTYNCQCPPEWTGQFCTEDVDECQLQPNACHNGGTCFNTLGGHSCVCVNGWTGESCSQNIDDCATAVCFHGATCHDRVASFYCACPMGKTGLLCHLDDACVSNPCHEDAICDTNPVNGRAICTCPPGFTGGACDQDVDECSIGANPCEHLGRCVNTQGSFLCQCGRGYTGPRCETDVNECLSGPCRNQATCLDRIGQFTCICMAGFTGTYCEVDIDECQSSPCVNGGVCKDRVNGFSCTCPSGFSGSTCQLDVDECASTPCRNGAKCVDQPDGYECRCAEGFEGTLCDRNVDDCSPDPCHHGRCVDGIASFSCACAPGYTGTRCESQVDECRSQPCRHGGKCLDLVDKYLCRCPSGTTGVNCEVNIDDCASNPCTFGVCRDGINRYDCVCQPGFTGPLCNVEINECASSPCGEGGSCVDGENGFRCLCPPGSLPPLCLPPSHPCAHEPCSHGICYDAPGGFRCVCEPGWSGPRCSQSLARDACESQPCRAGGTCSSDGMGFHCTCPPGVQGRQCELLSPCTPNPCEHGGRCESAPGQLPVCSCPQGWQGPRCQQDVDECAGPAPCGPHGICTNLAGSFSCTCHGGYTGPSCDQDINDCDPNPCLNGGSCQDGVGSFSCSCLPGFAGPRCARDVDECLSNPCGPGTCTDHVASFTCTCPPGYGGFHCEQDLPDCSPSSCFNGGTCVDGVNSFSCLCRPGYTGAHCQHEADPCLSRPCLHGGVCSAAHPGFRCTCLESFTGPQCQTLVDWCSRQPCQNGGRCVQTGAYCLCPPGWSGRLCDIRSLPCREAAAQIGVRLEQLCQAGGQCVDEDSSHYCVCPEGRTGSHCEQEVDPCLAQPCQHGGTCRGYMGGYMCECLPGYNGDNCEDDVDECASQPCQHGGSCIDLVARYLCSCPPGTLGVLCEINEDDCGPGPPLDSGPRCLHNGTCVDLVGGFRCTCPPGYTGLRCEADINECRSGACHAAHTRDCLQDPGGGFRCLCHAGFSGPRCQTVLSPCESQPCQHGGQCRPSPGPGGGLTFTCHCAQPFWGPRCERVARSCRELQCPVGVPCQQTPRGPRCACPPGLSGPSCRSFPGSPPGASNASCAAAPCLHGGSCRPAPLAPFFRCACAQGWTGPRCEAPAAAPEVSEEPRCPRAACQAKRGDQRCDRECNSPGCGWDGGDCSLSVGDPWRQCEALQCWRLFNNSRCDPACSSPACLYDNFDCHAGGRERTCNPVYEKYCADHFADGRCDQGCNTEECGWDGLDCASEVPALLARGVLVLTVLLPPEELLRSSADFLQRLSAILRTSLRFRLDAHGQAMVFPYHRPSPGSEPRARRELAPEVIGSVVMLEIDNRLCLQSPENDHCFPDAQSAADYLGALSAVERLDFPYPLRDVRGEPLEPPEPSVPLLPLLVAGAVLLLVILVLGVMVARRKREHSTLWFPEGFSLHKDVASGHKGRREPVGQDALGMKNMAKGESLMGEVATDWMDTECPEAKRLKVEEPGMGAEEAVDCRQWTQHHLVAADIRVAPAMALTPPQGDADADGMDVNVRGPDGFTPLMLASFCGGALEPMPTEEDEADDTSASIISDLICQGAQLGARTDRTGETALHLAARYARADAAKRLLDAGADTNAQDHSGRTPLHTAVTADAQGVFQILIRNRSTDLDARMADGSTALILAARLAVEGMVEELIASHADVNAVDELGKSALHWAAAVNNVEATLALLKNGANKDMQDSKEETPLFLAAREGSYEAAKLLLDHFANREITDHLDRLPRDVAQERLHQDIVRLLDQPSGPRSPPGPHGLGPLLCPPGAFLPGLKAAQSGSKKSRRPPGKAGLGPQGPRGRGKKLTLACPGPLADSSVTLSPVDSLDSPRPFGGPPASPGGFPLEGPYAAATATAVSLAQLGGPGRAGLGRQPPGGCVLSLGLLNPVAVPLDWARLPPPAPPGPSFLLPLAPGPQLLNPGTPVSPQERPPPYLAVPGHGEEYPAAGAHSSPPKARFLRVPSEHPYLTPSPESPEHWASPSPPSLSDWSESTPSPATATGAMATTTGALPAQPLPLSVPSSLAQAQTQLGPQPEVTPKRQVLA
Sequence of Pro-neuregulin-1, membrane-bound isoform (Homo sapiens) (Q02297 whole entry, looked up, the tested form may be a part, canonical isoform): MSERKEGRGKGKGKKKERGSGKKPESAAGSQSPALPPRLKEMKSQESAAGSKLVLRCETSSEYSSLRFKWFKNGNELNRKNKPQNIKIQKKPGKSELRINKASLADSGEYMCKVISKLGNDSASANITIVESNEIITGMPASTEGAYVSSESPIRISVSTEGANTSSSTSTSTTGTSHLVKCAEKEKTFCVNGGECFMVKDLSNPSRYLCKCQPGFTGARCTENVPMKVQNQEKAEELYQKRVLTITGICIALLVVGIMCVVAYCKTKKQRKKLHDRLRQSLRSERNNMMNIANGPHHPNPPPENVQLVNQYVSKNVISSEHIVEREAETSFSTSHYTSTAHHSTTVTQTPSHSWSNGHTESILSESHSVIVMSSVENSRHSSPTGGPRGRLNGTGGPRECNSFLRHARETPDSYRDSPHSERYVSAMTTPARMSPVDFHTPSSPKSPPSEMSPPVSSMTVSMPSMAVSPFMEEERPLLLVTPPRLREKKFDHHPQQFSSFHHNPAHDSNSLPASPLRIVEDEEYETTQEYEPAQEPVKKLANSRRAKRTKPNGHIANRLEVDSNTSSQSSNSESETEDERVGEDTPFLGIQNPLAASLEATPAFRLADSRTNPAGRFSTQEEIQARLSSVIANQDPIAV
Sequence of Torsin-1A-interacting protein 2 (Homo sapiens) (Q8NFQ8 whole entry, looked up): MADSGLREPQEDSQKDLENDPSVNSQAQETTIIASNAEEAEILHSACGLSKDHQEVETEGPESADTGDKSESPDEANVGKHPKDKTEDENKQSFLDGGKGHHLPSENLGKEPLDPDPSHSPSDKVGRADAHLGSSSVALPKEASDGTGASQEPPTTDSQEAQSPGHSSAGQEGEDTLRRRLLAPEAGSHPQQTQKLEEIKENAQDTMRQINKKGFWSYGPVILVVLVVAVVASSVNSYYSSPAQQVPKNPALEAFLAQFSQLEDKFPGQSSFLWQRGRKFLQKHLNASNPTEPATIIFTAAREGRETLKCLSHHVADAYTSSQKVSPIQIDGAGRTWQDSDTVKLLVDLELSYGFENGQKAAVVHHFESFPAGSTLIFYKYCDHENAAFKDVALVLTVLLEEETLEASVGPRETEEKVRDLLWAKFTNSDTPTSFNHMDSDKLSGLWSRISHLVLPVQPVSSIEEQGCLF

Structure (SMILES) | composite z-score [1] | composite z-score [2] | composite z-score [3] | composite z-score [4] | composite z-score [5] | composite z-score [6] | composite z-score [7] | z-score [8] | composite z-score [9] | composite z-score [10] | composite z-score [11] | z-score [12] | z-score [13] | z-score [14] | composite z-score [15] | z-score [16] | composite z-score [17] | composite z-score [18] | composite z-score [19] | composite z-score [20]
CCOC(=O)C[C@H]1[C@H](OC(=O)Cc2ccc3c(c2)OCO3)[C@@H](NC(=O)CC(C)C)c2cc(OCCCO)ccc2N1C(=O)c1ccccc1 | -0.0798 | 0.128 | 0.0021 | 0.782 | 0.797 | -0.0284 | 0.855 | -1.2 (inactive) | 0.0004 | -0.0994 | 0.53 | -0.211 (inactive) | -1.36 (inactive) | -0.66 (inactive) | 0.836 | 1.6 (inactive) | -0.0127 | 0.542 | 0.417 | 0.0253
COCC(=C=CC[C@H](O)c1ccc(OCCO)cc1)C[C@H](O)c1ccccn1 | -0.103 | 0.628 | -0.156 | -0.106 | -0.499 | 0.508 | 1.27 | 1.61 (inactive) | -0.192 | -0.134 | 0.546 | 0.725 (inactive) | -1.05 (inactive) | -0.352 (inactive) | 1.38 | 1.06 (inactive) | -0.0216 | 0.0559 | -0.457 | -0.235
C=C(/C(=C/C[C@@H](OC(=O)c1ccncc1)c1ccc(CO)o1)c1cnc2ccccc2c1)C(C)C | 0.358 | 0.522 | -0.0767 | 1.02 | 1.52 | 1.15 | 1.04 | -0.493 (inactive) | 0.398 | -0.0994 | 1.54 | -0.0873 (inactive) | -2.27 (inactive) | -0.147 (inactive) | 1.1 | 1.23 (inactive) | -0.0569 | 1.08 | 1.09 | 0.0009
CC(C)CN1C(=O)[C@@]2(Cc3ccccc31)c1ccccc1C(=O)N(C1CCCCC1)[C@H]2c1ccc(CO)cc1 | 0.523 | -0.21 | -0.172 | -0.538 | -1.08 | -0.388 | -0.0501 | 0.172 (inactive) | -0.382 | -0.226 | 0.499 | -1.6 (inactive) | -1.32 (inactive) | -2.34 (inactive) | 2.01 | 1.56 (inactive) | -0.121 | -0.901 | -1.35 | -0.179
C=CCC(OC(C)=O)[C@@H]1[C@@H](N(Cc2cccc3ccccc23)C(=O)c2ccc(C)cc2)c2cc(OCCCO)ccc2N1C(=O)c1ccc(-c2ccccc2)cc1 (stereo not given in full) | 0.115 | 0.529 | -0.0753 | 0.255 | -0.169 | 0.0808 | -0.173 | -2.1 (inactive) | 0.159 | -0.335 | 0.578 | -2.24 (inactive) | 0.167 (inactive) | -0.347 (inactive) | 0.298 | 1.29 (inactive) | -0.11 | 0.314 | 0.387 | -0.0967
Cc1ccccc1C(O)C1C=CC2C(=O)N(c3ccccc3)C(=O)C2N1Nc1ccc(C#N)cc1 (stereo not given) | 0.834 | 1.46 | 0.429 | 1.15 | 1.63 | 1.91 | 1.25 | -1.25 (inactive) | 1.96 | -0.111 | 1.51 | 0.907 (inactive) | 1.85 (inactive) | 3.52 (inactive) | 2.89 | 0.478 (inactive) | 0.854 | 0.247 | 1.07 | 0.413
COC(=O)Cn1c(C(=O)N2CCCC2)cc2c1C[C@H]1CN(C(=O)c3ccccc3)[C@@](Cc3ccc(OC)cc3)(C(=O)OC)[C@@H]21 | 0.666 | -0.157 | 0.236 | 0.495 | 1.68 | 1.8 | 1.27 | 0.0502 (inactive) | 1.7 | 0.151 | -0.709 | 0.742 (inactive) | 1.39 (inactive) | 2.75 (inactive) | 3.24 | -0.485 (inactive) | 0.531 | -1.02 | 1.13 | 0.434
O=C(NCc1ccccc1)[C@@]1(CCS(=O)(=O)c2ccccc2)COC(c2ccc(OCCCO)cc2)=N1 | 0.971 | 0.985 | 0.0025 | 0.382 | 1.17 | 2.16 | 1.18 | -4.58 (inactive) | 0.662 | -0.15 | 1.53 | -0.53 (inactive) | -0.111 (inactive) | 31.5 (active) | 3.6 | 2.12 (inactive) | 0.167 | 0.16 | 1.13 | 0.0033
CCCNC(=O)[C@@H]1c2ccccc2C(=O)N(Cc2cc(F)cc(C(F)(F)F)c2)[C@H]1c1ccc(CO)cc1 | -0.0356 | 0.711 | 0.032 | 0.525 | 1.12 | 1.03 | 1.25 | -1.02 (inactive) | 0.613 | 0.0176 | 1.54 | -1.15 (inactive) | -2.49 (inactive) | -1.36 (inactive) | 2.83 | 1.97 (inactive) | 0.0465 | 1.66 | 1.05 | 0.289
Cc1ccc(N2C(=O)c3ccccc3[C@@H](C(=O)NCC(F)(F)F)[C@@H]2c2ccc(CO)cc2)nc1 | 1.83 | -1.33 | -0.195 | -1.11 | -2.11 | 1.15 | 1.26 | -0.307 (inactive) | -0.869 | -0.539 | -0.359 | -0.678 (inactive) | -1.24 (inactive) | 3.03 (inactive) | -0.338 | 1.08 (inactive) | 0.0143 | -2.15 | -1.01 | -0.157
